Assay outcomes (PubChem BioAssay)
The entries come from a sample that favours hits as a whole.
Pf Dd2 inh – Plasmodium falciparum Dd2 growth inhibition. 4.3% of 120,000 active. P. falciparum Dd2 growth, SYBR Green, 72 h. Potency, µM (titrated, usually from 28.9 µM), hits mostly inhibitors; active = well fitted inhibition curve with a large enough effect; also: nearly all actives have a fitted effect of over 65% in size
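Infected erythrocytes (Dd2, 0.3% parasitemia, 2.5% hematocrit final) are added to compound in RPMI-1640/Albumax II medium, grown 72 h at 37C in low oxygen, then lysed with saponin/Triton-X containing SYBR Green and read by fluorescence.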
Each line names hits and unclear results; the compound was inactive in the other large screens.

COC(=O)[C@@H]1Cc2c([nH]c3ccccc23)[C@H]2C[C@@H](NCc3cccnc3)C[C@@H](c3ccc(F)c(F)c3)N21	none
CCN(CC)Cc1cnc2c(C(=O)NC3CCNCC3)cnn2c1	none
Cn1cc(CN2Cc3c(cc(N4CCOCC4)nc3-c3ccc(CO)cc3)C2=O)cn1	none
Fc1ccc(Nc2nc(-c3ccc(F)cc3)c3c(n2)-c2ccccc2OC3)cc1	none
Cc1noc(C)c1[S+](=O)([O-])N1CCC(c2nn(C)c(=O)[nH]2)CC1	none
Cc1ncoc1C(=O)N1CCCCCCNC(=O)CC1	none
CC(C)(C)NC(=O)N1CCCOCCNC(=O)[C@@H]2CCC[C@@H]21	none
CCn1ccc(C(=O)N2CCC(N3C(=O)C(OCC4CC4)C34CCCCC4)CC2)n1 (stereo not given)	none
NCCC(=O)N1Cc2ccccc2CC2(CCCCN2CC2CCNCC2)C1 (stereo not given)	none
O=C(c1ccco1)N1CC(Oc2ccccc2-c2nc(-c3ccccc3)no2)C1	Pf Dd2 inh 4µM
COc1ccc2c(c1)C=C(CN1CCCC(O)(CN(C)C)C1)CO2 (stereo not given)	none
O=C(NCCCN1CCCCC1)c1[nH]c2ccccc2c1Sc1ccc(Cl)cc1	none
COCCN1C(=O)c2ccccc2C(C(=O)Nc2ccc(OC)c(OC)c2)C12CCCC2 (stereo not given)	none
Cn1cnc(S(=O)(=O)N2CC[C@@H]3C(=O)NCCCCCCN(Cc4ccncc4)[C@@H]3C2)c1	none
COc1ccc(OC)c(NC(=O)c2cnc(N3CCCC3)nc2C)c1	none
CCOC(=O)c1ccccc1NC(=O)NC(C)c1c(-n2cccc2)sc(C)c1C (stereo not given)	Pf Dd2 inh 11.2µM
Cc1ccc([S+](=O)([O-])NC[C@@H]2CC[C@H]3C[C@@H]2C3(C)C)cc1	none
CCc1ccc(-n2c(=O)c3cccnc3n2CC(=O)Nc2ccccc2C(F)(F)F)cc1	Pf Dd2 inh 11µM
CCN1CCN(C2(C(=O)NCCc3ccccc3)Cc3ccccc3C2)CC1	Pf Dd2 inh 5µM
Cc1noc(C)c1-c1cc2cc(CO)oc2c(NCC2CCOCC2)n1	none
CC(C)c1noc(-c2cn(C3CCN(C(=O)c4ccsc4)CC3)nn2)n1	none
Cc1ccc(CNCc2c(C(=O)O)n(Cc3ccccc3C)c3cc(C)ccc23)cc1	Pf Dd2 inh 3.2µM
CCCn1c(C)cnc1CC1CCN(C(=O)c2ccc(OC)cc2OC)CC1	none
O=C1Nc2ccccc2OCC12CCN([S+](=O)([O-])c1ccccc1)CC2	none
COc1cccc(CCc2ccccc2C(=O)N2CC[C@](C)(O)[C@H](C)C2)c1	none
CC(C)(C)OC(=O)N1CCC(c2c(C(=O)N3CCCCC3)cnn2-c2cccc(F)c2)CC1	none
CC(C)CN(C1CCOCC1)C1CN(S(=O)(=O)c2ccc(F)cc2)C1	none
O=C(c1cnn2ccccc12)N1CCC(Cc2cccc(CO)c2)C1 (stereo not given)	none
COc1ccc2c(c1)CCc1sc(NC(=O)c3ccc(Br)cc3)nc1-2	none
CN1CCCCCCN(C(=O)Cc2cccnc2)[C@@H]2CCC[C@@H]2C1=O	none
COCCNC(=O)[C@@H]1C[C@@H](O)CN1C1CCN(C(=O)c2ccc3c(c2)OCO3)CC1	none
CC(C)N1C(=O)C2(CCCC2)C1C(=O)N1CCc2ccccc21 (stereo not given)	none
CN1CC(=O)N(c2ccccc2F)Cc2c(NCc3cccc(C(F)(F)F)c3)ncnc21	none
CS(=O)(=O)N(C1CCOCC1)C1CNC1	none
COc1cc2c(cc1OC)C(COc1ccc3c(C)cc(=O)oc3c1)N(C(=O)c1cccc(C)c1)CC2 (stereo not given)	Pf Dd2 inh 5.01µM
CCc1cccc(NC(=O)CN2C(=O)CN=C(c3ccccc3F)c3cc(Cl)ccc32)c1	none
O=[N+]([O-])c1cccc(-c2noc([C@@H]3Cc4nc[nH]c4CN3Cc3ccc(F)cc3)n2)c1	Pf Dd2 inh 10µM
Cc1ccc(-c2nnc(C3CN(C(=O)c4cc(C)nn4C)CC34CCOCC4)o2)cc1 (stereo not given)	none
CC#CCn1cc2c3c(cccc31)[C@H](CC(C)C)N[C@H](C(=O)OC)C2	none
Cn1nccc1C(=O)N1CC(N(C2CCOCC2)S(C)(=O)=O)C1	none
O=C1CCC2(CNC(=O)c3ccco3)CCCC=C2N1 (stereo not given)	none
O=C(CCc1ccsc1)NC1CCCc2nc(-c3ccccc3)ncc21 (stereo not given)	none
Cc1noc([C@@H](C)NC(=O)Nc2ccc(Cl)cc2)c1C(=O)O	none
COCCn1ncc(N2CCCC(CC(=O)NCc3cccs3)C2)cc1=O (stereo not given)	none
O=C(c1ccn[nH]1)N1CC(F)(F)C[C@H]1c1nc(C2CC2)no1	none
O=C(c1ccc(F)cc1)N1CCC(n2c(=O)[nH]c3ccccc32)CC1	none
O=C1NCc2ccccc2CC12CCCN2Cc1cnc2ccccc2c1 (stereo not given)	Pf Dd2 inh 8.9µM
Cc1cc(C)n2nc(-c3ccc(Cl)cc3)nc2n1	none
COCC1CN(C(=O)Cn2nc(C(F)(F)F)cc2C)CC12CCNCC2 (stereo not given)	none
COCCN1C(=O)c2ccccc2C(C(=O)NCCC(C)C)C12CCCC2 (stereo not given)	none
O=C(NC1CCc2ccccc21)C1CCN(C(=O)c2ncn3c2COC(c2ccccc2)C3)CC1 (stereo not given)	none
COc1ccc(CN2C(=O)CO[C@H](c3ccc(NC(=O)c4ccccc4C)cc3)[C@H]2CO)cc1	none
CC[C@H]1CN(C(=O)Nc2cccc(C(F)(F)F)c2)CC[C@H]1CC(=O)NCc1ccc(F)cc1	none
COc1ccc(CC(=O)N2CC(=O)Nc3ccc(Br)cc3C2c2ccc(F)cc2)cc1 (stereo not given)	none
O=C(NCC1(COc2cnccn2)C[C@@H](O)[C@@H](O)C1)c1ccc(F)cc1 (stereo not given in full)	none
C[C@@H](NC(=O)c1cccn1C)c1c(-c2ccc(F)cc2)noc1C(=O)O	none
O=C(NCc1ccccc1)NC1CCN(C(=O)N2CC3CC(C2)[C@H]2CCCC(=O)N2C3)CC1 (stereo not given in full)	none
CCCCN(CC)C(=O)C1CCC(CNS(=O)(=O)c2cccc3nsnc23)CC1 (stereo not given)	Pf Dd2 inh 2.8µM
O=C1CCN(S(=O)(=O)c2ccccc2)CCCN(C(=O)NCCc2ccccc2)CCN1	none
O=C1CC(c2ccccc2)Cc2[nH]c(=O)c(C(=O)Nc3cccc(Cl)c3)cc21 (stereo not given)	none
O=C(Cn1cc(S(=O)(=O)Cc2ccccc2Cl)c2ccccc21)NCc1ccccc1Cl	none
COc1ccc(CNCC2(COc3cccnc3)C[C@@H](O)[C@@H](O)C2)cc1 (stereo not given in full)	none
COC(=O)c1ccc2nc(C[C@@H]3C[C@@H](C(C)C)[C@H](CNC(=O)c4cccnc4)C=C3C)[nH]c2c1	Pf Dd2 inh 7.9µM
Cc1cc(C(=O)N2CC(F)(F)C[C@H]2c2nnc(C3CC3)o2)c(C)o1	none
COc1ccc(C(=O)N2CCC3(CC2)CC(O)CCO3)c(C)c1 (stereo not given)	none
COc1ccc2c(Sc3ccccc3)c(C(=O)NCCCN3CCCCC3)[nH]c2c1	Pf Dd2 inh 11.2µM
Cc1nc(-c2c3n(c(=O)n(CC(=O)NCCCc4ccccc4)c2=O)CCCC3)no1	none
CN1CCC2(CCC1=O)CN(S(=O)(=O)c1cn(C)cn1)CCN2C (stereo not given)	none
Cn1nccc1CN1CCC2(CC1)CC(=O)N(c1ccccc1)c1ccccc1O2	none
COCCN1C(=O)CCC2(C(=O)NCc3c(C)n[nH]c3C)CCCC=C12 (stereo not given)	none
Cc1ccc(Nc2nc3ccc(C(=O)c4ccccc4)cc3n3c(C)nnc23)c(C)c1	none
O=C(NCc1cnccn1)C1CCCN(c2cnn(Cc3ccccc3)c(=O)c2)C1 (stereo not given)	none
COCCNC(=O)[C@H]1C[C@H](Oc2ccccc2)CN1C(=O)CC(C)C	none
COc1ccc(CNC(=O)C[C@@H]2CCNC[C@@H]2Cc2cc(CN(C)Cc3ccccc3)on2)cc1	none
CN(C)Cc1cn2c(=O)n(C)cc(-c3ccc(F)c(Cl)c3)c2n1	Pf Dd2 inh 2.51µM
